# In article PMC12820563, “FoxP3 forms a head-to-head dimer in vivo and stabilizes its multimerization on adjacent microsatellites”:
# Over roughly 16,000 sequences, “rpm ratio (pull-down/input)” has its median near 0.94; the highest 2% begin near 1.7. Only a selection was taken, and the highest values are over-represented in it overall.
# Biological target: T1, MBP-FoxP1dN (Mus musculus, UniProt P58462 326-579)
# T1 sequence: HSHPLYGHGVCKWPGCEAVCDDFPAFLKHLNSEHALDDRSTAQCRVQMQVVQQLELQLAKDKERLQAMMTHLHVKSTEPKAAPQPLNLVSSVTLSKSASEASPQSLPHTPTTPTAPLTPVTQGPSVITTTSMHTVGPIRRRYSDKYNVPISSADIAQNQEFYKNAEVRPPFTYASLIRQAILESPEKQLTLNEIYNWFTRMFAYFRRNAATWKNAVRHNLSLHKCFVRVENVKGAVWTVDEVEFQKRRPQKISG
# Assay: PD-seq (MBP pull-down with sequencing); 20 mM Tris-HCl pH 7.5, 100 mM NaCl, 1.5 mM MgCl2, 0.4 uM protein, 0.1 uM dsDNA library, 30 min, room temperature, amylose pull-down; high values mean tight binding
# Conditions: protein: recombinant; tags: His6-MBP; chain copies: 2; dsDNA, one strand shown
# Method in brief: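 Binding is reads-per-million enrichment of pull-down over input, with replicates pooled. It comes from 30 min room-temperature incubation in Tris pH 7.5 buffer with NaCl and MgCl2 of 0.4 µM His6-MBP-tagged, N-terminally truncated mouse FoxP3 or FoxP1 fragment from E. coli with 0.1 µM Klenow-filled degenerate double-stranded DNA library, followed by amylose resin capture, three washes and Illumina sequencing of the released DNA.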
row,Sequence,binding signal
1,GATGATTGTTCTCCCAGCTGATGAATTGTTTTTTTCGAGTAAACAAATTTTCCTAATCTTTCTGTTCAAGCGCCATCTAC,2.25 RPM ratio (pull-down/input)
2,GATGATTGTTCTCCCAGCTGATGAATTTTCAATATCGAGTAAACAAATTTTCCTAATCTTTCTGTTCAAGCGCCATCTAC,1.06 RPM ratio (pull-down/input)
3,GATGATTGTTCTCCCAGCTGATGAATTGAAAAAATCGAGTAAACAAATTTTCCTAATCTTTCTGTTCAAGCGCCATCTAC,1.03 RPM ratio (pull-down/input)
4,GATGATTGTTCTCCCAGCTGATGAATTGAAACGCTCGAGTAAACAAATTTTCCTAATCTTTCTGTTCAAGCGCCATCTAC,0.86 RPM ratio (pull-down/input)
5,GATGATTGTTCTCCCAGCTGATGAATTTTATTTGTCGAGTAAACAAATTTTCCTAATCTTTCTGTTCAAGCGCCATCTAC,2.45 RPM ratio (pull-down/input)
6,GATGATTGTTCTCCCAGCTGATGAATTGAAAATCTCGAGTAAACAAATTTTCCTAATCTTTCTGTTCAAGCGCCATCTAC,0.791 RPM ratio (pull-down/input)
7,GATGATTGTTCTCCCAGCTGATGAATTTTTGTAATCGAGTAAACAAATTTTCCTAATCTTTCTGTTCAAGCGCCATCTAC,1.78 RPM ratio (pull-down/input)
8,GATGATTGTTCTCCCAGCTGATGAATTTGTATCATCGAGTAAACAAATTTTCCTAATCTTTCTGTTCAAGCGCCATCTAC,1.51 RPM ratio (pull-down/input)
9,GATGATTGTTCTCCCAGCTGATGAATTATGTTGGTCGAGTAAACAAATTTTCCTAATCTTTCTGTTCAAGCGCCATCTAC,1.87 RPM ratio (pull-down/input)
10,GATGATTGTTCTCCCAGCTGATGAATTCGCAAATTCGAGTAAACAAATTTTCCTAATCTTTCTGTTCAAGCGCCATCTAC,0.933 RPM ratio (pull-down/input)
11,GATGATTGTTCTCCCAGCTGATGAATTTCTGTGATCGAGTAAACAAATTTTCCTAATCTTTCTGTTCAAGCGCCATCTAC,1.02 RPM ratio (pull-down/input)
12,GATGATTGTTCTCCCAGCTGATGAATTTATTCTGTCGAGTAAACAAATTTTCCTAATCTTTCTGTTCAAGCGCCATCTAC,1.12 RPM ratio (pull-down/input)
13,GATGATTGTTCTCCCAGCTGATGAATTTTGGTTATCGAGTAAACAAATTTTCCTAATCTTTCTGTTCAAGCGCCATCTAC,1.17 RPM ratio (pull-down/input)
14,GATGATTGTTCTCCCAGCTGATGAATTTCTGTCATCGAGTAAACAAATTTTCCTAATCTTTCTGTTCAAGCGCCATCTAC,1.15 RPM ratio (pull-down/input)
15,GATGATTGTTCTCCCAGCTGATGAATTTATTTGGTCGAGTAAACAAATTTTCCTAATCTTTCTGTTCAAGCGCCATCTAC,1.59 RPM ratio (pull-down/input)
16,GATGATTGTTCTCCCAGCTGATGAATTCCTGTATTCGAGTAAACAAATTTTCCTAATCTTTCTGTTCAAGCGCCATCTAC,1.3 RPM ratio (pull-down/input)

row,Sequence,binding signal
1,GATGATTGTTCTCCCAGCTGATGAATTTAATTTGTCGAGTAAACAAATTTTCCTAATCTTTCTGTTCAAGCGCCATCTAC,1.25 RPM ratio (pull-down/input)
2,GATGATTGTTCTCCCAGCTGATGAATTATCAACATCGAGTAAACAAATTTTCCTAATCTTTCTGTTCAAGCGCCATCTAC,2.09 RPM ratio (pull-down/input)
3,GATGATTGTTCTCCCAGCTGATGAATTGTATTACTCGAGTAAACAAATTTTCCTAATCTTTCTGTTCAAGCGCCATCTAC,1.24 RPM ratio (pull-down/input)
4,GATGATTGTTCTCCCAGCTGATGAATTTTATGACTCGAGTAAACAAATTTTCCTAATCTTTCTGTTCAAGCGCCATCTAC,0.916 RPM ratio (pull-down/input)
5,GATGATTGTTCTCCCAGCTGATGAATTATAATTATCGAGTAAACAAATTTTCCTAATCTTTCTGTTCAAGCGCCATCTAC,1.37 RPM ratio (pull-down/input)
6,GATGATTGTTCTCCCAGCTGATGAATTGTGAAGCTCGAGTAAACAAATTTTCCTAATCTTTCTGTTCAAGCGCCATCTAC,0.905 RPM ratio (pull-down/input)
7,GATGATTGTTCTCCCAGCTGATGAATTTGATATTTCGAGTAAACAAATTTTCCTAATCTTTCTGTTCAAGCGCCATCTAC,1.13 RPM ratio (pull-down/input)
8,GATGATTGTTCTCCCAGCTGATGAATTTAGGTACTCGAGTAAACAAATTTTCCTAATCTTTCTGTTCAAGCGCCATCTAC,0.947 RPM ratio (pull-down/input)
9,GATGATTGTTCTCCCAGCTGATGAATTTTTACCATCGAGTAAACAAATTTTCCTAATCTTTCTGTTCAAGCGCCATCTAC,1.01 RPM ratio (pull-down/input)
10,GATGATTGTTCTCCCAGCTGATGAATTCGAGTGGTCGAGTAAACAAATTTTCCTAATCTTTCTGTTCAAGCGCCATCTAC,0.752 RPM ratio (pull-down/input)
11,GATGATTGTTCTCCCAGCTGATGAATTTGCAGCATCGAGTAAACAAATTTTCCTAATCTTTCTGTTCAAGCGCCATCTAC,1.09 RPM ratio (pull-down/input)
12,GATGATTGTTCTCCCAGCTGATGAATTCCGCCTATCGAGTAAACAAATTTTCCTAATCTTTCTGTTCAAGCGCCATCTAC,0.791 RPM ratio (pull-down/input)
13,GATGATTGTTCTCCCAGCTGATGAATTGGTTGTTTCGAGTAAACAAATTTTCCTAATCTTTCTGTTCAAGCGCCATCTAC,1.45 RPM ratio (pull-down/input)
14,GATGATTGTTCTCCCAGCTGATGAATTTTGGATGTCGAGTAAACAAATTTTCCTAATCTTTCTGTTCAAGCGCCATCTAC,0.849 RPM ratio (pull-down/input)
15,GATGATTGTTCTCCCAGCTGATGAATTCGGTACATCGAGTAAACAAATTTTCCTAATCTTTCTGTTCAAGCGCCATCTAC,0.991 RPM ratio (pull-down/input)
16,GATGATTGTTCTCCCAGCTGATGAATTTGGCGTCTCGAGTAAACAAATTTTCCTAATCTTTCTGTTCAAGCGCCATCTAC,0.85 RPM ratio (pull-down/input)
